# GLP-1R agonist – GLP-1 receptor (human) agonism; P43220; HEK293 GLP-1R CRE-luciferase, luminescence, 4-6 h; cells express a hypersensitive GLP-1R form; Potency, µM (top dose mostly 45.6 µM), for inactives: at the top dose activation, hits mostly activators; 380,000 tested, 0.007% active; further: % of control where 0% means no effect
# GLP1R cytotox – cytotoxicity in counter-screen for GLP-1R inverse agonists; HEK293 cAMP-luciferase reporter cells, luminescence, 24 h; Potency, µM (titrated, usually from 38.3 µM), for inactives: at the top dose activity change, negative = inhibition, hits mostly inhibitors; 410,000 tested, 0.13% active;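 further: loss of luciferase light is scored as toxicity; on the % scale 0 is the no-effect control and ±100 the full control effect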
#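 A 23 nL compound transfer followed 12 hours of cell culture at 37 deg C; exposure then lasted 24 hr. Luciferase assay detection reagent was dispensed and plates read for luminescence after a 12 min room-temperature wait.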
# ClpP mod – qHTS Assay for Activators of ClpP; ATP-dependent Clp protease proteolytic subunit (Bacillus subtilis (strain 168)), P80244; purified B. subtilis ClpP, FRET peptide cleavage, 20 min; Potency, µM (highest dose often 57.5 µM), inactives show top-dose activity change, negative = active; 340,000 tested, 1.9% active; AID 651965, 2013; active means well fitted falling curve with a large enough effect; inconclusive means small, poorly fitted or top-dose-only effect; inactive means no such curve, though single readings can be large or run the other way; further: the source files actives as falling curves though it sought activators and does not explain the sign; nearly all actives have a fitted effect of over 65% in size
#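 FRET quenching reversal measured ClpP activation: 10 microg/mL B. subtilis ClpP at pH 8 with the FRET-FV decapeptide, read at 430 nm after 320 nm excitation. The 20-min minus 0-min signal was scaled between DMSO/no-enzyme wells and ADEP (5.8 microM final).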
# GLP-1R inv ag – inverse agonists of human GLP-1 receptor | P43220 | HEK293 GLP-1R CRE-luciferase, luminescence, 24 h; GLP-1R form is constitutively active | Potency, µM (doses to about 38.3 µM), for the others: at the top dose activity change, negative = inhibition, hits mostly inhibitors | 410,000 tested, 1.6% active | AID 624417; further: on the % scale 0 is the no-effect control and ±100 the full control effect; nearly all actives have a fitted effect of over 55% in size
#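 Cells are plated, allowed 12 hours at 37 deg C, then treated with compounds for 24 hr before luciferase detection reagent is added and luminescence is read after 12 min at room temperature. The HEK293 line carries constitutively active GLP-1R with a cAMP-responsive reporter.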
# The depositor's hits bear a star; u = inconclusive; x = no result shown. Sampled rows, rich in hits. Any-hit rate of the full collection: about 3.2%. Unless noted, the call rests on the fitted dose curve; in most records, active means well fitted curve in the direction sought with a large enough effect; inconclusive means small, poorly fitted or top-dose-only effect, or another doubt; inactive means no such curve, though single readings can be large; an effect the other way counts as inactive or inconclusive. Potency means the concentration at half of the fitted maximal effect.
SMILES,GLP-1R agonist,GLP1R cytotox,ClpP mod,GLP-1R inv ag
COC(=O)c1ccc(C(=O)OC)c(NC(=S)N2CCOCC2)c1,5%,-4%,32µM*,5%
Cc1cc(C)cc(NC(=O)C2CCCN(C(=O)c3cnn(-c4ccccc4)c3-n3cccc3)C2)c1 (centres undefined),x,-21%,0%,10µM*
CC(C)C(=O)Nc1cccc(C(=O)NCc2ccc3c(c2)OCO3)c1,1%,1%,1%,-1%
Cc1ccc2nc(Cl)cc(=O)n2c1,0%,12%,28µM*,19%
N#C/C(=C\c1ccc(OC(=O)c2cccs2)cc1)c1nc2ccccc2[nH]1,2%,-25%,28µM*,7%
O=C(NC1CCCC1)C(c1ccccc1F)N(C(=O)Cc1cccs1)c1ccc2c(c1)OCCO2 (centres undefined),4%,5%,-1%,10µM*
CCCCNc1oc(-c2ccc(COc3ccc(OC)cc3)o2)nc1C#N,x,0%,28µM*,-29%
O=C(CSc1nnc2n1CCCN2)c1ccc(Cl)cc1,6%,8%,14µM*,0%
COc1ccc(-c2nc(-c3ccccc3)c(-c3cc([N+](=O)[O-])ccc3C)[nH]2)cc1O,-17%,u,-3%,u
CCC(=O)Nc1nonc1-c1nc2ccccc2n1CCC(C)C,5%,14%,28µM*,u
O=C(c1ccco1)N1CCN(CC(O)Cn2c3ccccc3c3ccccc32)CC1 (centres undefined),8%,-14%,28µM*,u
CCOc1ccc(OCC)c(NC(=O)C2CCCN(S(=O)(=O)c3ccc4c(c3)oc(=O)n4C)C2)c1 (centres undefined),1%,-5%,-9%,1%
CCOC(=O)c1c(N)n(-c2ccc(N)cc2)c2nc3ccccc3nc12,5%,-13%,-4%,49%
COc1ccc(-c2cc(OC(=O)c3ccc(Cl)cc3)c3c(C)oc(C)c3c(=O)c2)cc1,x,-17%,-2%,8%
CCOc1ccc(NC(=O)CN(C)C(=O)CCCOc2ccc(Br)cc2)cc1OCC,8%,3%,-1%,10µM*
CN(C)c1ccc(CNC(=O)Cn2c(-c3cccs3)cc3cc(Cl)ccc32)cc1,x,5%,25µM*,-32%
Cc1cc(/C=C\c2ccc3cc(N(C)C)ccc3[n+]2C)c(C)n1-c1ccccc1,0%,u,-11%,2µM*
C[C@@H]1CN([C@@H](C)CO)C(=O)c2cc(NC(=O)C3CC3)ccc2O[C@@H]1CN(C)Cc1ccc(Cl)c(Cl)c1,-1%,-24%,-4%,11µM*
CC1(C(=O)NCCc2ccccc2)Cc2c(-c3ccc4c(c3)OCO4)ccnc2O1 (centres undefined),0%,-28%,4%,u
Cc1cccc(OC(C)c2ccnc3nc(/N=C/N(C)C)nn23)c1 (centres undefined),11%,6%,28µM*,-7%
O=C(Nc1ccccc1C(F)(F)F)C1CCN(S(=O)(=O)c2ccccc2)CC1,x,9%,-1%,-1%
CCCCCC(=O)N1C[C@H](n2cc(-c3ccc(F)cc3)nn2)[C@@H](O)C[C@@H]1c1ccc(OC)cc1,-2%,1%,0%,u
Cc1ccc(S(=O)(=O)c2c(N)n(NC(=O)C3CC3)c3nc4ccccc4nc23)cc1,26%,14%,33%,0%
Cc1sc2ncnc(N3CCC(C(=O)NNC(=O)c4ccc(Cl)cc4)CC3)c2c1C,-10%,2%,13µM*,u
CCOC(=O)N1CCN(CC(=O)Nc2c(C(=O)OC)[nH]c3cc(C)ccc23)CC1,6%,-11%,u,8%
SMILES,GLP-1R agonist,GLP1R cytotox,ClpP mod,GLP-1R inv ag
COc1cccc(C(=O)N2c3cc(C)ccc3C(C)(c3ccccc3)CC2(C)C)c1 (centres undefined),x,-4%,2%,u
O=C(CSc1ncccc1C(=O)Oc1ccccc1Cl)Nc1ccc(C(F)(F)F)cc1Cl,x,8%,-2%,6%
Cc1ccc(Cl)cc1NC(=O)COC(=O)CN1C(=O)C2CCCCC2C1=O (centres undefined),2%,-29%,1%,0%
Cc1csc(NC(=O)c2ccc(N3CCCC3=O)cc2)n1,-5%,5%,-10%,2.2µM*
COc1ccc(NC(=O)c2cccc(F)c2)cc1Cl,6%,-13%,u,u
CCCN1CCC(NC(=O)Nc2ccccc2C(=O)OC)CC1,7%,6%,28µM*,2%
CCSc1nc2c([nH]c3ccccc32)c(=O)n1-c1cccc(OC)c1,7%,-3%,-16%,u
O=C(O)/C(=C\c1ccc(Cl)c([N+](=O)[O-])c1)c1ccc(S(=O)(=O)N2CCCCC2)s1,-1%,7%,28µM*,-2%
Clc1ccc2c(c1)c1cc(Cl)ccc1n2CN1CCOCC1,-4%,6%,-6%,5µM*
Cn1cc(CN2CCCC(C(=O)Nc3ccc(-c4cccc(F)c4)cc3)C2)cn1 (centres undefined),-2%,-11%,0%,4.5µM*
CCCC(C(=O)NCc1ccco1)N(C(=O)CNS(=O)(=O)c1ccc(Cl)cc1)C1CCCC1 (centres undefined),-20%,-8%,3%,10µM*
NC(=O)c1ccccc1NS(=O)(=O)Cc1ccc(Cl)cc1,-4%,-9%,22µM*,u
COc1cc(C2CC(=O)c3c([nH]c(C(=O)OC4CCCC4)c3C)C2)cc(OC)c1OC (centres undefined),x,-18%,-3%,u
COC(=O)c1ccccc1NC(=O)Cn1c(=O)n(CCCCC(=O)NCc2ccc3c(c2)OCO3)c(=O)c2ccccc21,-1%,1%,-6%,11%
CCCCn1cnc2c(c(-c3ccccc3)c(-c3ccccc3)n2Cc2ccco2)c1=N,0%,u,-2%,u
OCC1(Cc2ccc(Cl)cc2)CCN(Cc2ccc(Oc3ncccn3)cc2)CC1,3%,-10%,x,10µM*
c1ccc2c(c1)[nH]c1c(N3CCCC3)ncnc12,6%,-16%,-26%,35%
O=c1oc2ccccc2cc1-c1nc(-c2ccccc2)no1,3%,-8%,28µM*,7%
CCCCC1OC23CCCCC2C(C#N)(C#N)C1(C#N)C(=N)O3 (centres undefined),-3%,54%,-85%,10%
C=C1CCN([C@@H](Cc2ccccc2)C(=O)NCc2ccc(Cl)c(Cl)c2)S(=O)(=O)c2ccccc21,3%,8%,-3%,11µM*
CC(Nc1nc(Cl)nc2nc[nH]c12)c1ccccc1 (centres undefined),x,x,-1%,x
Cc1cc(C)nc(-n2nc(C)cc2NC(=O)CN2CCc3ccccc3C2)n1,10%,5µM*,0%,u
CCC(=O)NC(c1ccco1)c1cc(Cl)c2cccnc2c1O (centres undefined),4%,u,x,7.1µM*
COCc1cc(C)nc(Nc2ccccc2OC)c1C#N,7%,14%,-24%,2%
CC(=O)Nc1ccc(NC(=O)Cn2cnc3c(cnn3C(C)(C)C)c2=O)cc1,28%,-10%,1%,16%
SMILES,GLP-1R agonist,GLP1R cytotox,ClpP mod,GLP-1R inv ag
CCCC1=Nc2cc(C(=O)NCCc3ccccc3)ccc2Sc2ccc(C)cc21,-6%,u,-2%,u
Cc1cc(C)cc(NC(=O)C(=S)NCc2ccccc2)c1,-3%,1%,x,11µM*
Cc1cccc(C)c1NC(=O)CN(C)C(C)C(=O)Nc1ccccc1-c1ccccc1 (centres undefined),-7%,-4%,-4%,-45%
COc1ccc(Cl)cc1NC(=O)CSc1cc(C)[nH]c(=O)n1,2%,4%,-1%,-5%
COc1ccc(C(O)c2nc(/C=C/c3ccc(C(F)(F)F)cc3)cs2)cc1 (centres undefined),3%,4%,25µM*,-23%
CCCCCCC(C)n1[nH]c(=O)c2c(C)cc(C)nc21 (centres undefined),9%,20%,x,10µM*
CC1=C(C(=O)OC(C)C)C(c2coc3ccccc3c2=O)C2=C(CCCC2=O)N1 (centres undefined),0%,-20%,3.5µM*,-1%

# High-throughput results (PubChem BioAssay)
